CIT2-GFP yeast – alters CIT2-GFP fluorescence in TOR pathway yeast screen | S. cerevisiae CIT2-GFP strain, flow cytometry, 3 h; 100 means same as DMSO wells | GFP response vs DMSO, % at 10 µM | actives 0.065% (n = 320,000) | AID 2029;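 active means GFP response relative to DMSO above a set limit, near the screen mean plus 3 SD, cut at about 150% in these data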;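 further: ratio of well median GFP fluorescence to mean of DMSO wells on the plate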
Efflux pump inh – antifungal efflux pump inhibition, Nile Red retention; S. cerevisiae Candida pump triplex; inhibition, % at 10 µM; actives 0.44% (n = 330,000);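 active means plate passing quality check with inhibition over a set limit, or well fluorescence over plate mean plus 4 SD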;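 further: Nile Red retained in pooled yeast measured as flow cytometry median fluorescence; 0% = buffer negative control and 100% = Enniatin B positive control; higher means more Nile Red kept so more efflux inhibition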
AGP1 TOR yeast – alters AGP1-GFP fluorescence in TOR pathway yeast screen; S. cerevisiae AGP1-GFP multiplex flow cytometry, 3 h; GFP as percent of DMSO wells; GFP response vs DMSO, % at 10 µM; actives 0.02% (n = 320,000); AID 2066;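 active means GFP response relative to DMSO above a set limit, near screen average plus 3 SD, cut at about 150% in these data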;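 further: median GFP channel fluorescence of the gated AGP1 strain per well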
LAP4-GFP MLPCN – modulators of TOR pathway LAP4-GFP in S. cerevisiae | actives 0.34% (n = 320,000) | AID 2023 | GFP response vs DMSO, % at 10 µM | S. cerevisiae LAP4-GFP multiplex, flow cytometry GFP, 3 h; median GFP as percent of DMSO wells;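 active means GFP response vs DMSO above a set limit, about the screen mean plus 3 SD, cut at about 150% in these data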
RPL19A-GFP yeast – alters RPL19A-GFP fluorescence in TOR pathway yeast screen; AID 2025; S. cerevisiae RPL19A-GFP strain, flow cytometry, 3 h; hits give low values; actives 0.3% (n = 330,000); percent response vs DMSO, % at 10 µM;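 active means percent response vs DMSO below 50%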;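 further: median channel GFP fluorescence of the barcoded RPL19A-GFP strain; ratio of sample median GFP to plate DMSO average so 100% = DMSO; lower means less RPL19A-GFP as with rapamycin TOR inhibition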
MEP2 TOR yeast – alters MEP2-GFP fluorescence in TOR pathway yeast screen; S. cerevisiae MEP2-GFP strain, flow cytometry GFP, 3 h; 100% = DMSO control level; GFP response vs DMSO, % at 10 µM; actives 0.51% (n = 330,000); AID 2016;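 active means GFP response versus DMSO above a set limit, roughly screen mean plus 3 SD, cut at about 180% in these data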;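 further: median GFP fluorescence of the barcode-gated MEP2-GFP cells per well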
Yeast cmpd fluor – compound fluorescence in yeast efflux pump counter-screen; shares compounds with Efflux pump inh; S. cerevisiae AD/pABC3, flow cytometry; fluorescence ratio to DMSO, % at 10 µM; actives 4% (n = 1,700); AID 588517;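 active means fluorescence ratio to DMSO above its plate's cutoff, the plate mean ratio plus 5 SD, cut at about 210% in these data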;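 further: unstained yeast with no Nile Red so the signal is compound autofluorescence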
Mdr1 pump inh – inhibitors of Candida albicans Mdr1 efflux pump; inhibition, % at 10 µM; shares compounds with Efflux pump inh; actives 1% (n = 1,700); S. cerevisiae AD/CaMDR1, Nile Red efflux, flow cytometry; in the data active means inhibition above about 26%;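 further: 0% = DMSO vehicle and 100% = reference inhibitor; higher means more Nile Red retained so more efflux inhibition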
Cdr2 pump inh – inhibitors of Candida albicans Cdr2 efflux pump | S. cerevisiae AD/CaCDR2, Nile Red retention, flow cytometry | actives 4% (n = 1,700) | shares compounds with Efflux pump inh | Nile Red retention ratio vs DMSO, % at 10 µM | AID 588520; in the data active means Nile Red retention ratio vs DMSO above about 190%;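 further: higher ratio means more blocking of Cdr2 efflux of the dye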
Cdr1 pump inh – blocks the Candida albicans Cdr1 efflux pump in yeast; shares compounds with Efflux pump inh; AID 588522; actives 1% (n = 1,700); S. cerevisiae AD/CaCDR1, Nile Red efflux, flow cytometry; inhibition, % at 10 µM;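 active means inhibition above the screen-wide mean plus twice its standard deviation, cut at about 32% in these data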
Numbers without * were called inactive; · = no result shown; + = active, no number. This is a sample that favours compounds with a hit; in the whole collection about 1.3% have one here.

SMILES | CIT2-GFP yeast | Efflux pump inh | AGP1 TOR yeast | LAP4-GFP MLPCN | RPL19A-GFP yeast | MEP2 TOR yeast | Yeast cmpd fluor | Mdr1 pump inh | Cdr2 pump inh | Cdr1 pump inh
Cc1ccc(CNC(=O)c2ccc(S(=O)(=O)Nc3c(C)n(C)n(-c4ccccc4)c3=O)cc2)cc1 | 75.8 | 0.0 | 107.6 | 95.5 | 98.5 | 93.4 | · | · | · | ·
CCCC(=O)Nc1ccc(C(=O)NNC(=O)c2cccs2)cc1 | 110.1 | 11.3* | 107.9 | 105.1 | 104.2 | 113.1 | 88.8 | -0.1 | 96.0 | 0.0
O=C(c1cc2nc(-c3cccs3)cc(C(F)(F)F)n2n1)N1CCCc2ccccc21 | 90.4 | 0.7* | 91.6 | 84.0 | 92.2 | 85.5 | 89.7 | -0.3 | 82.7 | -0.4
CCOC(=O)C1C(=O)C=C(/C=C/c2ccc(N(C)C)cc2)CC1c1ccccc1 (stereo not given) | 102.3 | 0.6* | 97.4 | 93.4 | 100.2 | 101.6 | 588.3* | 0.2 | 124.7 | 0.1
O=C(/C=C/c1ccco1)N1CCN(C/C=C/c2ccccc2)CC1 | 95.0 | 0.1 | 96.1 | 100.4 | 102.3 | 106.4 | · | · | · | ·
COCCNC(=O)Nc1ccc2c(c1)N(C)C(=O)c1ccccc1S2 | 102.2 | -0.1 | 98.1 | 101.1 | 94.7 | 107.0 | · | · | · | ·
CC(NC(=O)C12CC3(C)CC(C)(CC(C)(C3)C1)C2)C(=O)O (stereo not given) | 103.0 | -0.1 | 108.9 | 112.1 | 109.1 | 100.1 | · | · | · | ·
COc1ccc(-c2sc3ccc(OC)cc3c2-c2ccc(OCCN3CCOCC3)cc2)cc1 | · | 51.9* | · | · | · | · | 99.8 | 15.8 | 95.6 | 55.1*
CCOC(=O)c1ccc(-n2ccnc2)c(NC(=O)c2ccc(Cl)cc2)c1 | 98.8 | 0.1 | 107.3 | 93.9 | 104.7 | 99.8 | · | · | · | ·
CCN(CC)c1ccc(C=N/C(C#N)=C(\N)C#N)cc1 | 100.7 | 0.7* | 100.2 | 103.5 | 99.2 | 107.5 | 127.8 | 0.8 | 348.0* | 2.1
COc1ccc(/C=c2\s/c(=C/C(=O)c3ccc(C)cc3)[nH]c2=O)c(OC)c1 | 107.2 | 18.8* | 101.0 | 98.8 | 100.4 | 101.1 | 108.3 | -0.2 | 118.4 | 0.0
O=C(CC1C(=O)NCCN1Cc1ccc(-c2ccccc2)cc1)NCc1ccccc1 (stereo not given) | 111.1 | 0.0 | 110.7 | 105.0 | 103.5 | 101.9 | · | · | · | ·
COc1cc(SC)ccc1C(=O)Nc1nccs1 | 97.4 | 1.0* | 89.2 | 119.7 | 87.1 | 96.8 | 107.8 | -0.1 | 95.6 | -0.1
CC(OC(=O)c1ccc(Cl)c(S(=O)(=O)N2CCOCC2)c1)C(=O)NC1CCCCC1C (stereo not given) | 102.7 | -0.1 | 107.4 | 99.7 | 99.4 | 93.8 | · | · | · | ·
Cc1c(Nc2c3ccccc3nc3ccccc23)c(=O)n(-c2ccccc2)n1C | 93.5 | -0.4 | 68.8 | 93.5 | 88.2 | 107.7 | · | · | · | ·
Cc1cc(C)c2c(C)[nH]nc2n1 | 97.8 | -0.1 | 109.3 | 109.7 | 100.0 | 101.4 | · | · | · | ·
Cc1cccc(N2CC(C(=O)Nc3ccc(N4CCOCC4)cc3)CC2=O)c1C (stereo not given) | 109.2 | 0.0 | 104.8 | 99.0 | 96.9 | 105.2 | · | · | · | ·
O=C(N/N=C\c1ccc(S(=O)(=O)O)o1)c1ccc2c(c1)OCO2 | 103.2 | 0.1 | 101.6 | 92.6 | 104.3 | 108.5 | · | · | · | ·
Cc1ccc2[nH]cc(C(=O)NCc3cccs3)c(=O)c2c1 | 100.7 | -0.1 | 112.6 | 105.0 | 95.9 | 105.3 | · | · | · | ·
CCC1=C(c2cc(OC)c(OC)c(OC)c2)C2(CCCC2)C(=O)O1 | 92.5 | 0.8* | 95.3 | 97.6 | 96.8 | 100.0 | 113.5 | -0.2 | 108.3 | 0.1

From PubChem
